In PubChem BioAssay AID1159580 (chemical genetic matrix, 2015):
Screen size: about 5,500 compounds; about 2,000 (36%) were called active. About 18% were inconclusive and are not listed. Cut-off read from the data, not from the text of the source: active = normalized growth mostly below about 0.91 (no sharp cut-off); inconclusive = no clear call, values can overlap the other calls; inactive = mostly above about 0.92. The list shows a part of the results.

Experiment: chemical genetic growth profiling, strain panel (AID 1159580);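 note: tested at 20 µM; growth read once vehicle control cultures reached saturation at 30 °C; 1 = growth at the plate median or of vehicle wells; lower values mean less growth of the strain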
Conditions: S. cerevisiae deletion strains, growth OD

Measured: normalized growth

CC1(NCC(O)COc2cccc3[nH]ccc23)CCC(C(C)(C)NC(=O)CBr)CC1 (centres undefined)
inactive: locus YAL040C, strain CLN3, stronger effect = lower value 1.04 | locus YCL061C, strain MRC1 (second series), stronger effect = lower value 0.993 | locus YDR363W, strain ESC2, stronger effect = lower value 1.03 | locus YER002W, strain NOP16, stronger effect = lower value 1.03 | locus YGR078C, strain PAC10, stronger effect = lower value 1 | locus YGR229C, strain SMI1, stronger effect = lower value 0.997 | locus YMR307W, strain GAS1, stronger effect = lower value 0.99 | locus YNL175C, strain NOP13, stronger effect = lower value 1.02 | locus YNL197C, strain WHI3, stronger effect = lower value 1.02 | locus YNL224C, strain SQS1, stronger effect = lower value 1.06 | locus YNL322C, strain KRE1, stronger effect = lower value 0.973 | locus YOR083W, strain WHI5 (second series), stronger effect = lower value 1.02 | locus YPL055C, strain LGE1, stronger effect = lower value 0.968 | locus YPL241C, strain CIN2, stronger effect = lower value 1
